# Assay outcomes as filed in PubChem.
# Sampled rows, rich in hits. Any-hit rate of the full collection: about 5.7%.
# ssDAF-12 act: S. stercoralis DAF-12 nuclear receptor activators, primary screen, cell-based, luminescence, HEK293, GRIP1 co-expression, lit1-tk-luc; HEK293 ssDAF-12/GRIP1 lit1-tk-luc reporter; % of 3 µM dafachronic acid response; actives 1% (n = 370,000); activation, % at 6.8 µM; Nuclear hormone receptor DAF-12 (Strongyloides stercoralis);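 active = activation above the mean over all tested compounds plus 3 SD, cut at about 0.9% in these data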;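 also: 0% = DMSO-only wells and 100% = 3 µM delta7-dafachronic acid wells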
# hgDAF12 agonist: H. glycines DAF-12 receptor agonists, primary screen, cell-based, luminescence, HEK293, GAL4 fusion, UAS-luciferase. Nuclear hormone receptor DAF-12 (Heterodera glycines), GAL4 fusion. HEK293 GAL4-hgDAF12 UAS-luciferase reporter, agonist luminescence; normalized to butyrate control. activation, % at 6.8 µM. actives 1.8% (n = 370,000);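 active = activation above a cutoff set at the mean of all screened compounds plus 3 SD, cut at about 10% in these data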;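 also: 0% = DMSO wells and 100% = sodium butyrate wells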
# AHR act: AHR activators, primary screen, cell-based, luminescence, luciferase reporter, human; Aryl hydrocarbon receptor (Homo sapiens), P35869; AHR-responsive luciferase reporter cells; activation, % at 5 µM; actives 2.5% (n = 320,000); AID 2796, 2010; in the data active = activation above about 47%;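 also: 0% = vehicle wells and 100% = reference agonist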
# DAX1 inh-1: DAX1 (NR0B1) inhibitors, primary screen, cell-based, HEK293, Gal4-DAX1, luciferase luminescence. AID 504766, 2011. HEK293 Gal4-DAX1 luciferase reporter. actives 0.99% (n = 340,000). inhibition, % at 6.75 µM;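 active = inhibition above the mean over all tested compounds plus 3 SD, cut at about 4.2% in these data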;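 also: 0% = DAX1-transfected cells with DMSO and 100% = empty-vector control cells with DMSO; inhibition shows as a rise in luminescence from relieved DAX1 repression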
# hcDAF-12 act: H. contortus DAF-12 nuclear receptor activators, primary screen, cell-based, luminescence, HEK293, lit1-tk-luc reporter | HEK293 hcDAF-12 lit1-tk-luc reporter; 0% DMSO, 100% Δ7-dafachronic acid | activation, % at 6.8 µM | actives 1.4% (n = 370,000);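 active = activation above the mean of all tested compounds plus 3 SD, cut at about 5.5% in these data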;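 also: 100% = response to 3 µM Δ7-dafachronic acid high control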
# DAX1 inh-2: DAX1 (NR0B1) inhibitors on StAR promoter, primary screen, cell-based, luminescence, SF-1 (NR5A1), full-length DAX-1; HEK293T StAR-luciferase reporter, SF-1/DAX-1 repression relief; inhibition, % at 6.8 µM; actives 1.1% (n = 370,000); AID 652010, 2013;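 active = inhibition above the mean over all tested compounds plus 3 SD, cut at about 3.6% in these data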;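 also: 0% = DAX-1 cells with DMSO and 100% = cells lacking DAX-1 with DMSO; higher inhibition means more luminescence from relief of DAX-1 repression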
# LXRb hcDAF ctr: LXR agonists, Gal4 luciferase reporter, confirmation, counter-screen for hcDAF-12 agonist project, cell-based, luminescence, HEK293, H. contortus campaign. HEK293 Gal4-LXR tk-luc reporter, 24 h; normalized: DMSO 0%, positive control 100%. 3,400 tested, under 10 active. activation, % at 6.8 µM. shares compounds with hcDAF-12 act;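 active = mean percent activation of the reporter above a cutoff set as the average over tested compounds plus their standard deviation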
# Target sequence (P55055 whole entry, looked up, the tested form may be a part): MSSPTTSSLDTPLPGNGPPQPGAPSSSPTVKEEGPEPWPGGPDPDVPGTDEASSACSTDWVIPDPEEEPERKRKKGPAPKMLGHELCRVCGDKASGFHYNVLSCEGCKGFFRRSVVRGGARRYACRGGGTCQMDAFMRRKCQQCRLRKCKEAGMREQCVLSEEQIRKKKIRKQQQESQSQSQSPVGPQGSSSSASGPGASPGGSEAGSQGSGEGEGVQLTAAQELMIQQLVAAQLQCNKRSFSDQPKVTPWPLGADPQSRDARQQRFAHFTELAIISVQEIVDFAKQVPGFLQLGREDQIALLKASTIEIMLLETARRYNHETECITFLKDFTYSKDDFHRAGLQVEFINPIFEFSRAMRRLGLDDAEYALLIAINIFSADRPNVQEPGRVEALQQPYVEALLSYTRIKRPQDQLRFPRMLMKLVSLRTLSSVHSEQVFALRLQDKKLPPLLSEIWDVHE
# hcDAF12 conf: H. contortus DAF-12 receptor agonists, confirmation, cell-based, luminescence, HEK293, lit1-tk-luc, triplicate; shares compounds with hcDAF-12 act; HEK293 hcDAF-12 lit1-tk-luc reporter; % of Δ7-dafachronic acid response; activation, % at 6.8 µM; actives 61% (n = 3,400);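 active = mean activation across triplicate tests above the threshold derived from the earlier primary screen, cut at about 5.5% in these data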;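 also: 0% = DMSO only wells and 100% = 3 µM Δ7-dafachronic acid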
# Starred values were filed as active, the others as inactive; x = not tested or not shown.
SMILES,ssDAF-12 act,hgDAF12 agonist,AHR act,DAX1 inh-1,hcDAF-12 act,DAX1 inh-2,LXRb hcDAF ctr,hcDAF12 conf
Cc1sc2ccccc2c1CNC[C@H]1O[C@@H](n2ccc(N)nc2=O)[C@H](O)[C@@H]1O,0,0,x,1,0,1,x,x
CCN(CC)CCCN=C(C)C1=C(O)c2ccccc2C1=O,-1,1,-1,x,1,0,x,x
COc1ccc(/C(N)=N/OC(=O)c2ccc(Br)o2)cc1,0,5,69*,2,8.4*,0,0,4
CC1CC1C(=O)Nc1nc2ccc(Cl)cc2s1 (stereo not drawn),0,9,67*,1,7.0*,0,1,6.2*
C[C@H]1Cn2cnc(C(=O)N3CCN(C(=O)OC(C)(C)C)CC3)c2C(=O)N1,-1,-2,x,x,-1,1,x,x
O=C(Nc1nccs1)C1Cc2ccccc2CN1S(=O)(=O)c1ccc(F)cc1 (stereo not drawn),1,12*,64*,1,11*,3,1,7.7*
Cc1[nH]c2ccccc2c1C(=O)CSc1ccc(F)cc1,-1,8,37,0,-1,0,x,x
O=C(c1cc2c(c(-c3cccc(-c4ccc(F)cc4)c3)n1)[C@H](CCO)N(C(=O)c1ccc3c(c1)OCO3)C2)N1CCOCC1,-1,-3,x,x,-2,-2,x,x
c1ccc(COc2ccc(OCCCN3CCCC3)cc2)cc1,0,8,0,0,7.3*,4.4*,1,9.4*
COc1ccc(Cn2cc(CN3CC(N4CCSCC4)CS3(=O)=O)nn2)cc1 (stereo not drawn),-1,0,x,x,0,-3,x,x
Clc1cccc(-c2nc3ccc(Br)cn3c2Cc2ccsc2)c1,-1,8,x,x,4,3,x,x
COC(=O)C1=C(C)N(Cc2ccc(C(F)(F)F)cc2)C(=NCc2ccc(OC)cc2)NC1c1ccccc1 (stereo not drawn),-1,-1,x,x,-1,-2,x,x
Cc1cccc(NC(=O)c2nc[nH]c2C(=O)Nc2ccccc2F)c1,-1,0,x,1,2,0,x,x
Brc1ccc(-c2noc(COc3ccc4c(c3)CCC4)n2)o1,1,0,3,-1,0,2,x,x
CC1=C(C(=O)OC2CCCC2)C(c2coc3ccc(C)cc3c2=O)C2=C(CCCC2=O)N1 (stereo not drawn),0,-2,16,3,3,0,x,x
O=C(O)c1ccc(Cn2cnc3c(=O)[nH]cnc32)cc1,1.2*,1,x,1,10*,1,0,-1
S=C1NC[C@H](Cc2ccccc2)N1CC1CCN(CCCC2CCCCC2)CC1,-2,0,x,x,0,0,x,x
O=C(c1ccccc1)c1cc[n+]([O-])cc1,-1,0,0,0,-1,0,x,x
CCC(C)(C)C1CCC2(CC1)NC(=O)N(CC(=O)NCCc1c[nH]c3ccccc13)C2=O (stereo not drawn),0,5,16,1,6.8*,0,0,3
COC(=O)[C@]12C[C@H](CC(=O)NCc3cccs3)C(=O)N(CCc3ccc(OC)c(OC)c3)C1=C[C@H](C(C)(C)C)O[C@@H]2C,-2,0,x,x,-2,1,x,x
Cn1c(=O)n(C)c2cc(NC(=O)c3ccc(F)cc3)c(Br)cc21,-1,0,-9,0,0,-1,x,x
C[C@H]1CNC(=O)c2c(C(=O)N3CCN(c4ccccc4)CC3)ncn21,-1,1,x,x,1,0,x,x
CC(C)(C)c1ccc(-c2nnc3n2N=C(c2ccc(-c4ccccc4)cc2)CS3)cc1,-1,-1,x,x,-2,-1,x,x
COc1ccc2c3c([nH]c2c1)C1CC2C(CC(O)C(OC)C2C(=O)O)CN1CC3 (stereo not drawn),-1,3,5,2,7.0*,0,0,-1
COc1cc2c(cc1OC)C(c1ccccc1)=NCC2,-1,0,5,-2,7.8*,-1,0,0
SMILES,ssDAF-12 act,hgDAF12 agonist,AHR act,DAX1 inh-1,hcDAF-12 act,DAX1 inh-2,LXRb hcDAF ctr,hcDAF12 conf
O=c1c2ccccc2oc2nc(-c3cccs3)n(CCc3ccccc3)c(=O)c12,x,x,7,x,x,x,x,x
N#Cc1cc(-c2ccccc2)oc1NC(=O)c1ccccc1,-1,-1,16,1,-1,-1,x,x
Nc1ccccc1-c1nc2ccccc2s1,1.9*,26*,57*,2,11*,3,1,10*
C[C@H](CO)N1C[C@H](C)[C@@H](CN(C)C(=O)Nc2cccc(C(F)(F)F)c2)OCc2cn(nn2)CCCC1=O,-1,-3,x,x,0,0,x,x
O=C1c2ccccc2S(=O)(=O)c2cc(N3CCOCC3)ccc21,0,8,17,1,6.6*,3,1,4
COc1cccc(NC(=O)Nc2ccncc2)c1,-1,2,22,0,6.8*,0,0,0
O=C1/C(=C/c2ccc(O)c(O)c2)Oc2cc(O)ccc21,-1,7,0,1,1,3,x,x
O=C(O)c1ccccc1OCc1nc2ccccc2s1,1.2*,10,26,3,9.2*,2,1,7.2*
COc1ccc(NS(=O)(=O)NC(=O)c2c(C)n(C)c3ccccc23)cc1,0,6,8,-1,7.3*,0,0,1
CC(=O)n1cc(/C=C2/N=C(c3ccccc3)OC2=O)c2ccccc21,0,2,38,2,6.7*,0,0,4
Cc1nn(C(=O)c2cc3sccc3[nH]2)c(C)c1C,0,10*,71*,3,8.1*,2,1,11*
N#CC1(c2ccc(NC(=O)c3ccccc3F)cc2)CCCC1,0,23*,9,0,6.9*,3,2,6.6*
CC1=NN(C(=O)c2nn(C)cc2Br)C(O)(C(F)(F)F)C1 (stereo not drawn),0,10,11,0,8.9*,2,0,0
CCCS(=O)(=O)NC(=O)C1(C)CCCN(C(=O)/C=C/c2ccccc2)C1 (stereo not drawn),-1,-2,x,x,0,0,x,x
